Results filed as inconclusive are left out. Entries that show only a call come without a potency. The source made the active and inactive calls. The call rests on the fitted dose curve; in most records, active means well fitted curve in the direction sought with a large enough effect; inconclusive means small, poorly fitted or top-dose-only effect, or another doubt; inactive means no such curve, though single readings can be large; an effect the other way counts as inactive or inconclusive.
Assays:
[1] = target: Aldehyde dehydrogenase, mitochondrial (Homo sapiens) (UniProt P05091); assay: qHTS for Inhibitors of the Aldehyde Dehydrogenase Family (ALDH2) Primary screen (AID 2061308); further: nearly all actives have a fitted effect of over 55% in size
[2] = target: Retinaldehyde dehydrogenase 3 (Homo sapiens) (UniProt P47895); assay: qHTS for Inhibitors of the Aldehyde Dehydrogenase Family (ALDH1A3) Primary screen (AID 2061315)

Row | SMILES | Potency [1] | Potency [2]
1 | Cc1ccc(CNc2ncc(N3CCCCC3)cn2)cc1 | inactive | inactive
2 | O=C(NC(c1ccco1)c1cc(Cl)c2cccnc2c1O)c1ccsc1 (stereo not given) | inactive | inactive
3 | O=C(O)C1C2C(=O)N(c3ccccc3)C[C@@]23C=C[C@@H]1O3 (stereo not given in full) | inactive | inactive
4 | COc1cccc(C2=Nn3c(nnc3-c3ccc(OC)cc3OC)SC2)c1 | inactive | inactive
5 | COc1cc(OC)cc(C2=Nn3c(nnc3-c3ccccc3OC)SC2)c1 | inactive | inactive
6 | CS(=O)(=O)c1ccc(C(=O)OCC(=O)N2CCC(Cc3ccccc3)CC2)cc1[N+](=O)[O-] | inactive | inactive
7 | Oc1ccc(CNc2ccc3ccccc3n2)c2cccnc12 | inactive | inactive
8 | C=CCNc1oc(-c2ccc(Cl)cc2)nc1C#N | inactive | inactive
9 | CCCn1c(-c2ccc(F)cc2)nc2c(N3CCCN(Cc4ccccc4)CC3)nc(C)nc21 | inactive | inactive
10 | Cc1ccc(-c2cc(C(=O)NCc3ccc(S(N)(=O)=O)cc3)c3ccccc3n2)cc1C | inactive | inactive
11 | Cc1ccc(NS(=O)(=O)c2ccc(F)cc2)cc1C | inactive | inactive
12 | CCCn1c(C)nc2c(N(C)CCN(C)C)nc(C)nc21 | inactive | inactive
13 | Cc1cc(N[S+](=O)([O-])c2cc3c(cc2Cl)CCC(=O)N3)ccc1Br | inactive | inactive
14 | Cc1cc2c(s1)c1cnn(Cc3ccccc3F)c(=O)c1n2C | inactive | inactive
15 | FC(F)(F)c1ccccc1-c1nc(NCc2ccc(-c3ccncc3)cc2)c2ccccc2n1 | inactive | inactive
16 | O=C(Nc1ccc(-c2nc3ccccc3[nH]2)cc1)Nc1ccc2occc2c1 | inactive | inactive
17 | CNc1oc(-c2ccc(F)cc2)nc1C#N | inactive | inactive
18 | Cc1ccc(-c2cc(C(=O)Nc3ccn[nH]3)c3ccccc3n2)cc1C | inactive | inactive
19 | Cn1c2cc(Br)sc2c2cnn(Cc3ccc(F)cc3F)c(=O)c21 | inactive | inactive
20 | Cc1cc2c(cc1C1(c3ccc(C(=O)O)cc3)CC1)C(C)(C)CCC2(C)C | inactive | inactive
21 | N#Cc1c(Cl)cccc1Oc1ccc([S+](=O)([O-])N2CCN([S+](=O)([O-])c3c(F)cccc3F)CC2)cc1 | inactive | inactive
22 | COc1ccc(C2Nc3ccccc3C(=O)N2CCO)cc1COc1c(C)cc(NC(C)=O)cc1C (stereo not given) | inactive | inactive
23 | NC(=O)C1CCN(c2nc(-c3ccccc3F)cs2)CC1 | inactive | inactive

Row | SMILES | Potency [1] | Potency [2]
24 | Cn1c(=O)c2c(nc(CN3CCN(C(=O)C4CC4)CC3)n2Cc2ccccc2Cl)n(C)c1=O | inactive | inactive
25 | CCC1CCC2(C1)N=C(Nc1nc3ccccc3o1)NC1=C2C(=O)CCC1 (stereo not given) | inactive | inactive
26 | O=C(Nc1ccc2ccccc2c1)Nc1nnc(C2CCCCC2)s1 | inactive | inactive
27 | CCOc1ccc(-c2csc(N3CCC(C(N)=O)CC3)n2)cc1 | inactive | inactive
28 | O=C(Nc1sc2c(c1-c1nc3ccccc3s1)CCNC2)C(F)F | inactive | inactive
29 | Cc1cc2c(s1)c1cnn(Cc3ccc(OC(F)F)cc3)c(=O)c1n2C | inactive | inactive
30 | Fc1ccc(-c2nc(-c3c(F)cccc3F)[nH]c2-c2ccncc2)cc1 | inactive | inactive
31 | Cc1cc(C)nc(NC(=S)N2CCN(c3cccc(C#N)c3)CC2)c1 | inactive | inactive
32 | COc1cccc(NC(=S)N2CCN(c3ccc(Cl)cc3Cl)CC2)n1 | inactive | inactive
33 | COc1cccc(NC(=S)N2CCN(c3cccc(Cl)c3Cl)CC2)n1 | inactive | inactive
34 | Cc1ccc(OCCn2c(CCNC(=O)c3ccc4cc[nH]c4c3)nc3ccccc32)cc1 | inactive | inactive
35 | O=C1CCCC2=C1C(c1[nH]ncc1Cl)N=C(Nc1ccn[nH]1)N2 (stereo not given) | inactive | inactive
36 | Cc1cc2c(s1)c1cnn(Cc3ccc(-c4ccccc4)cc3)c(=O)c1n2C | inactive | inactive
37 | O=S(=O)(c1ccc2c(c1)OCCO2)C1CCC(S(=O)(=O)c2c(F)cccc2F)CC1 (stereo not given) | inactive | inactive
38 | C[C@@H]1CC[C@]2(C(=O)O[C@@H]3O[C@H](CO)[C@@H](O)[C@H](O)[C@H]3O)CC[C@]3(C)C(=CCC4[C@@]5(C)C[C@@H](O)[C@H](O)[C@](C)(C(=O)O)C5CC[C@]43C)[C@@H]2[C@]1(C)O (stereo not given in full) | inactive | inactive
39 | Cc1cc(C)nc(NC(=S)N2CCN(c3cccc4nccn34)CC2)c1 | inactive | inactive
40 | CC(C)n1cc(-c2ccc(Oc3ccccc3)cc2)c2c(N)ncnc21 | inactive | inactive
41 | C=C1C(=O)OC2CC3(C)C(O)C(=O)C=C(C)C3CC12 (stereo not given) | inactive | inactive
42 | COc1cc(C(=O)Nc2nc(-c3ccccc3)cs2)ccc1NS(=O)(=O)c1ccc(C)cc1 | inactive | inactive
43 | O=C(Nc1nc(-c2ccccc2)cs1)c1ccncc1NS(=O)(=O)c1ccccc1 | inactive | inactive
44 | COc1cccc(NC(=S)N2CCN(c3ccc4ccccc4n3)CC2)n1 | inactive | inactive
45 | COc1ccc(C2=Nn3c(nnc3-c3ccccc3O)SC2)cc1OC | inactive | inactive
46 | O=C1CCCC2=C1C(c1[nH]ncc1Cl)N=C(Nc1nc3cc([S+](=O)([O-])N4CCCC4)ccc3o1)N2 (stereo not given) | inactive | inactive

Row | SMILES | Potency [1] | Potency [2]
47 | Cc1cc(C)nc(NC(=S)N2CCN(c3nncs3)CC2)c1 | inactive | inactive
48 | Cn1nnnc1Sc1ncnc2scc(-c3cccc(C(F)(F)F)c3)c12 | inactive | inactive
49 | COc1ccccc1C1c2c(ncn(-c3ccccc3)c2=N)Oc2ccc3ccccc3c21 (stereo not given) | inactive | inactive
50 | CN(Cc1ccco1)c1ncnc2ccc(-c3ccc4c(c3)OCCO4)cc12 | inactive | inactive
51 | C=C(C)c1cc2c(s1)c1cnn(Cc3ccccc3F)c(=O)c1n2C | inactive | inactive
52 | Cc1cc(-c2cc(O)ccc2Cl)cc2nnc(Nc3ccc(OCCN4CCCC4)cc3)nc12 | inactive | inactive
53 | O=S1(=O)N=C(Sc2cc(C(F)(F)F)cc(C(F)(F)F)c2)c2ccccc21 | inactive | inactive
54 | Cc1cc(C)nc(NC(=S)N2CCN(S(=O)(=O)c3cccc(C(F)(F)F)c3)CC2)c1 | inactive | inactive
55 | Cn1nnnc1Sc1ncnc2scc(-c3ccc[nH]3)c12 | inactive | inactive
56 | CCCn1c(-c2ccc(F)cc2)nc2c(NCCN3CCCCC3)nc(C)nc21 | inactive | inactive
57 | O=C(Nc1ccccc1)Nc1nnc(-c2ccncc2)s1 | inactive | inactive
58 | CCCCCCNC(=O)Nc1nnc(-c2ccncc2)s1 | inactive | inactive
59 | O=C(NCc1cccnc1)C1CCN(S(=O)(=O)c2cccs2)CC1 | inactive | inactive
60 | CNC(=O)c1cnn2c(C)cc(C)nc12 | inactive | inactive
61 | N#Cc1nc(Nc2cccc(C(F)(F)F)c2)nc(NC2CCCC2)n1 | inactive | inactive
62 | CCc1ccc(NC(=O)c2cnn3c(C)cc(-c4ccccc4)nc23)cc1 | inactive | inactive
63 | Cc1ccc(-c2cc(C(=O)NC3CCCCC3)c3ccccc3n2)cc1C | inactive | inactive
64 | Clc1cccc(CSc2nc3ncc(Br)cc3[nH]2)c1 | inactive | inactive
65 | O=C(NCCc1nc2ccccc2n1CCOc1ccc2cccnc2c1)C1CCCCC1 | inactive | inactive
66 | O=C(Cc1ccc(Cl)c(Cl)c1)Nc1ccc(S(=O)(=O)Nc2ccccc2)cc1 | inactive | inactive
67 | Cc1cc2c(s1)c1cnn(Cc3ccc(Cl)cc3)c(=O)c1n2C | inactive | inactive
68 | O=S1(=O)N=C(OCc2ccccc2)c2ccccc21 | inactive | inactive
69 | Cc1ccc(-c2cc(C(=O)Nc3ccc(-n4cncn4)cc3)c3ccccc3n2)cc1C | inactive | inactive

Row | SMILES | Potency [1] | Potency [2]
70 | O=S(=O)(Nc1nccs1)c1ccc(NCc2cccc(O)c2)cc1 | inactive | inactive
71 | CCOc1ccc(CCNC(=O)c2cc3sccc3n2CCN2CCN(C)CC2)cc1OCC | inactive | inactive
72 | Cc1cccc(CNc2ccnc(-c3cccc(C(F)(F)F)c3)n2)c1 | inactive | inactive
73 | Cc1cc2c(s1)c1cnn(Cc3ccc(Br)cc3F)c(=O)c1n2C | inactive | inactive
74 | COc1cccc(CNc2ccc(S(=O)(=O)Nc3cccc(N4CCNCC4)c3)cc2)c1O | inactive | inactive
75 | COc1cccc(-c2nnc3n2N=C(c2cc(OC)ccc2OC)CS3)c1 | inactive | inactive
76 | O=C(Nc1ccc(-c2nc3ccccc3[nH]2)cc1)c1ccc2n[nH]nc2c1 | inactive | inactive
77 | COc1ccccc1NC(=O)c1ccc2ccccc2c1 | inactive | inactive
78 | Cn1nnnc1Sc1ncnc2scc(-c3cccc(F)c3)c12 | inactive | inactive
79 | Cc1ccc(-c2ccc(=O)n(CC(=O)N(C)[C@@H](C)c3ccccc3)n2)cc1 | inactive | inactive
80 | Fc1ccccc1-c1nc(-c2ccc(-c3nn[nH]n3)cc2)no1 | inactive | inactive
81 | CCOC(=O)c1ccoc1-c1ccc2ncnc(NCCc3cnc[nH]3)c2c1 | inactive | inactive
82 | Cc1csc(CNc2ncnc3ccc(-c4ccccc4Cl)cc23)c1 | inactive | inactive
83 | O=S(=O)(c1cccc(O)c1)N1CCN(S(=O)(=O)c2c(F)cccc2F)CC1 | inactive | inactive
84 | Nc1ccc(NC(=O)Nc2nnc(-c3ccncc3)s2)cc1C(F)(F)F | inactive | inactive
85 | Cc1c(C(O)(c2ccccc2)c2ccccc2)[n+]2ccccc2n1C | inactive | inactive
86 | CCCn1c(C)nc2c(NCCCN(CC)CC)nc(C)nc21 | inactive | inactive
87 | COc1ccccc1C1=Nn2c(nnc2-c2ccccc2C)SC1 | inactive | inactive
88 | C#C[C@]1(O)CC[C@H]2[C@@H]3CCC4=C/C(=N/O)CC[C@@H]4[C@H]3CC[C@@]21CC | inactive | inactive
89 | CC(C)c1nc2c(cnn2C)c(=O)n1N | inactive | inactive
90 | Cc1cc(C)n2ncc(C(=O)NC3CCCCC3)c2n1 | inactive | inactive

— PubChem BioAssay (NCATS)
